Bioassay records (PubChem BioAssay)
Only some compounds are listed: those with a hit (about 7.4% of all), similar ones and a draw of the others.
Rab9 promoter act = Rab9 promoter activation; Huh7 Rab9 promoter-luciferase reporter, luminescence, 24 h; Potency, µM (top dose mostly 9.22 µM), usual class: activators; 320,000 tested, 2.8% active; note: nearly all actives have a fitted effect of over 60% in size
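Measured in stably transfected Huh7 cells bearing a Rab9 promoter–luciferase construct: 24 h compound treatment at 37 °C, followed by luminescence detection.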
SMN2 splice up = SMN2 splice variant enhancement; HEK293 SMN2-luciferase splicing reporter, luminescence, 30-36 h; Potency, µM (doses to about 46.1 µM), hits mostly activators; 210,000 tested, 2.8% active; AID 1458; note: nearly all actives have a fitted effect of over 55% in size
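HEK293 cells carry an SMN2 […]–luciferase reporter in which exon 7 inclusion puts luciferase in frame. Cells were plated 10-12 h before compound addition, then incubated 30-36 h at 37C. ONE-Glo luminescence was read; sodium butyrate at 4.5 mM final served as control.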
FLuc modulator = counter-screen for miR-21 project: firefly luciferase inhibitors or activators; Potency, µM (doses to about 57.5 µM), usual class: inhibitors; P08659; AID 588342; purified FLuc, Km substrates, luminescence inhibition; 360,000 tested, 6.9% active; note: nearly all actives have a fitted effect of over 55% in size
Target sequence (P08659 whole entry, looked up): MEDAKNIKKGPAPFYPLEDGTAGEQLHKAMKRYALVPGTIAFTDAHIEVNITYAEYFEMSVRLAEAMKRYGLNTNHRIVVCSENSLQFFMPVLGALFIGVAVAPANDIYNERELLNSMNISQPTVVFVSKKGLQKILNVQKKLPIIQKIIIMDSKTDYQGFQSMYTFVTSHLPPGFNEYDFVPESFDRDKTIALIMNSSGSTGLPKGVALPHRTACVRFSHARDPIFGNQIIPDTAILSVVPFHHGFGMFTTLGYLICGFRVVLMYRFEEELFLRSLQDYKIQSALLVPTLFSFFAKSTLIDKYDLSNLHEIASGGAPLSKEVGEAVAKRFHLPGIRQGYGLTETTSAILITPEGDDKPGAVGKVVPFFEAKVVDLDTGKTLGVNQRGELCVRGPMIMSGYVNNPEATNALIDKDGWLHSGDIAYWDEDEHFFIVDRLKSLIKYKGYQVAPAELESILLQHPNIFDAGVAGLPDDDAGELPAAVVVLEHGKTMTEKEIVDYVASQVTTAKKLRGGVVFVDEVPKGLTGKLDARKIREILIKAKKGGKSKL
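Biochemical qHTS of compounds, final roughly 60 µM downward over six points, against 10 nM purified firefly luciferase using Km concentrations of substrates (10 uM D-luciferin, 10 uM ATP) in Tris acetate pH 7.5 buffer; luminescence output.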
ELG1 genotoxic = induces genotoxicity in HEK293T cells with luciferase-tagged ELG1; HEK293T ELG1-luciferase reporter, luminescence, 16 h; Potency, µM (titrated, usually from 46 µM), usual class: activators; 330,000 tested, 1.3% active; AID 504466; note: nearly all actives have a fitted effect of over 60% in size
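Genotoxicity was scored as increased ELG1-luciferase reporter signal, measured by ONE-Glo luminescence (30 min, room temperature). Compound or vehicle exposure of the HEK293T reporter cells lasted 16 hr at 37°C.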
NPC1 promoter act = activates the NPC1 promoter; Huh7 NPC1 promoter luciferase reporter, 24 h; Potency, µM (top dose mostly 9.22 µM), usual class: activators; 320,000 tested, 2.4% active; AID 485313; note: nearly all actives have a fitted effect of over 60% in size
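Huh7 reporter cells (NPC1 promoter driving luciferase) are dosed with compound for 24 h at 37 °C, 5% CO2; luciferase detection reagent is then added and luminescence measured after 10 min at ambient temperature.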
Numbers stand for hits; [ ] = remark or other dose. Calls come from the whole dose curve; as a rule, active = well fitted curve in the direction sought with a large enough effect; inconclusive = small, poorly fitted or top-dose-only effect, or another doubt; inactive = no such curve, though single readings can be large; an effect the other way counts as inactive or inconclusive.

`CCCC(=O)Nc1sc2c(c1C#N)CCCCC2` gave Rab9 promoter act 2.8µM, SMN2 splice up 11µM, FLuc modulator 9.5µM, ELG1 genotoxic inconclusive and NPC1 promoter act 3.2µM.
`CC(=O)Nc1ccc(N/C=C/C(=O)c2ccc(C)o2)cc1` gave Rab9 promoter act inconclusive, SMN2 splice up inactive, FLuc modulator 8.5µM, ELG1 genotoxic inconclusive and NPC1 promoter act 4µM.
`Cc1c(NC(=O)/C(C#N)=C/c2ccc(-c3cccc(Cl)c3)o2)c(=O)n(-c2ccccc2)n1C` gave Rab9 promoter act inactive, SMN2 splice up inactive, FLuc modulator inactive, ELG1 genotoxic inactive and NPC1 promoter act inactive.
For COc1cccc(C(=O)O/N=C(\N)c2ccccn2)c1OC the results were Rab9 promoter act 0.708µM, FLuc modulator 0.953µM, ELG1 genotoxic 1.83µM and NPC1 promoter act inconclusive.
For CNC(=O)c1ccsc1NC(=O)c1sc2ccccc2c1Cl the results were Rab9 promoter act inconclusive, SMN2 splice up 13µM, FLuc modulator 3.8µM, ELG1 genotoxic inactive and NPC1 promoter act inconclusive.
For CCc1nnc(NC(=O)C2Cc3ccccc3CN2S(=O)(=O)CC)s1 (stereo not given) the results were Rab9 promoter act inactive, SMN2 splice up inactive, FLuc modulator inactive, ELG1 genotoxic inactive and NPC1 promoter act inactive.
`COc1cccc(OC)c1OCCCOc1ccc([N+](=O)[O-])cc1Cl` gave Rab9 promoter act inactive, SMN2 splice up inactive, FLuc modulator inactive, ELG1 genotoxic inactive and NPC1 promoter act inactive.
Cc1ccc(C)c(NS(=O)(=O)c2ccc3oc(=O)c4ncn(C)c4c3c2)c1 was read as FLuc modulator inactive.
`CC1=NN(C(N)=S)C(=O)C1N=Nc1ccccc1C(=O)O` (stereo not given) gave Rab9 promoter act inactive, FLuc modulator inactive, ELG1 genotoxic inactive and NPC1 promoter act inactive.
Cc1ccccc1Nc1c(-c2ccc(N3CCOCC3)cc2)nc2ccccn12 was read as SMN2 splice up 11µM and FLuc modulator 0.24µM.
`Cc1cc(-c2cn3ccccc3n2)c(C)n1-c1ccccc1` gave Rab9 promoter act 1.12µM, SMN2 splice up 5.62µM, FLuc modulator 0.757µM, ELG1 genotoxic inactive and NPC1 promoter act 1.58µM.
Screening Clc1cccc(Nc2nc(-c3cccnc3)cs2)c1 returned Rab9 promoter act inactive, SMN2 splice up inactive, FLuc modulator 13µM, ELG1 genotoxic inconclusive and NPC1 promoter act inactive.
`Cc1ccc(Nc2c(-c3ccc(C)o3)nc3cnccn23)cc1` gave Rab9 promoter act inactive, SMN2 splice up inactive, FLuc modulator inactive, ELG1 genotoxic inconclusive and NPC1 promoter act inactive.
`COc1ccccc1CN=c1c([N+](=O)[O-])nn(-c2ccc3c(c2)OCCO3)n1O` gave Rab9 promoter act inconclusive, SMN2 splice up inconclusive, FLuc modulator inconclusive, ELG1 genotoxic inconclusive and NPC1 promoter act inactive.
COc1ccc(/C=N/NC(=O)c2ccoc2C)cc1OC was read as Rab9 promoter act inconclusive, SMN2 splice up 13µM, FLuc modulator inconclusive, ELG1 genotoxic inconclusive and NPC1 promoter act inconclusive.
`N#Cc1ccc(/C=C\c2nccc3c2[nH]c2ccccc23)cc1` gave Rab9 promoter act inactive, SMN2 splice up inactive, FLuc modulator inconclusive, ELG1 genotoxic inactive and NPC1 promoter act inconclusive.
`CCc1ccc(C(=O)c2cncc(Br)c2)cc1` gave SMN2 splice up inconclusive and FLuc modulator 16.9µM.
O=C(Nc1ccc(F)cc1)N1CCc2ccccc2C1 was read as Rab9 promoter act inconclusive, FLuc modulator 23.9µM, ELG1 genotoxic inconclusive and NPC1 promoter act 3.98µM.
For O=C(Nc1ccc(N2CCCC2)cc1)c1cc([N+](=O)[O-])ccc1N1CCOCC1 the results were Rab9 promoter act inactive, FLuc modulator inactive, ELG1 genotoxic inactive and NPC1 promoter act inactive.
Cc1cc(N2CCN(C(=O)c3ccco3)CC2)n2ncnc2n1 was read as Rab9 promoter act inactive, SMN2 splice up inactive, FLuc modulator inactive, ELG1 genotoxic inactive and NPC1 promoter act inactive.
For COc1ccc(-c2cc(=Nc3ccc(C(=O)O)cc3)c3cc(C)ccc3o2)cc1 the results were Rab9 promoter act inconclusive, SMN2 splice up 17.8µM, FLuc modulator 9.53µM, ELG1 genotoxic inconclusive and NPC1 promoter act inconclusive.
`CCCCC/C=C\C\C=C/C=C/C=C/[C@@H](SCC(N)C(=O)NCC(=O)O)[C@@H](O)CCCC(=O)O` (stereo not given in full) gave SMN2 splice up inactive.
For COc1ccc(C(C(=O)NC(C)(C)C)N(C(=O)CCC(=O)Nc2cc(C)on2)c2cccc(F)c2)cc1 (stereo not given) the results were Rab9 promoter act inactive, FLuc modulator inactive, ELG1 genotoxic inactive and NPC1 promoter act inactive.
